Measurements reported in PubChem BioAssay (NCI).
Compounds without any hit were thinned out: in the full panel of roughly 79,000, 15% have a hit. Rule as the data show it: active = growth inhibition above about 70%; inactive = the rest.

How the values were obtained:
[1] = NCI Yeast Anticancer Drug Screen. Data for the rad50 strain (AID 155);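 also: 0% = growth of vehicle-only cultures of the same strain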; settings: S. cerevisiae rad50 strain growth inhibition; at 50.0 µM; stronger effect = higher value
Method in brief: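 Vehicle-treated cultures provide the reference for the growth inhibition reported for compound-exposed, repair-deficient yeast.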

[2] = NCI Yeast Anticancer Drug Screen. Data for the mec2-1 strain (AID 157); settings: S. cerevisiae mec2-1 strain, at 50.0 µM, stronger effect = higher value
Method in brief: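 Readout is yeast growth inhibition, normalised to vehicle-treated controls, in the mec2-1 strain exposed to compound.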

[3] = NCI Yeast Anticancer Drug Screen. Data for the sgs1 mgt1 strain (AID 161);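 also: 0% = growth of cultures given vehicle only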; settings: S. cerevisiae sgs1 mgt1 strain, at 50.0 µM, stronger effect = higher value
Method in brief: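 Growth of a repair-deficient yeast mutant was monitored after compound treatment and expressed as inhibition relative to vehicle-treated cultures.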

[4] = NCI Yeast Anticancer Drug Screen. Data for the cln2 rad14 strain (AID 165);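 also: 0% = growth equal to vehicle treated cultures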; settings: S. cerevisiae cln2 rad14 strain, at 50.0 µM, stronger effect = higher value
Method in brief: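 Relative to vehicle controls, growth inhibition of compound-treated cln2 rad14 yeast was recorded.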

[5] = NCI Yeast Anticancer Drug Screen. Data for the bub3 strain (AID 167); settings: S. cerevisiae bub3 mutant strain, at 50.0 µM, stronger effect = higher value
Method in brief: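 Mutant yeast screening strain plus compound; vehicle-treated cultures serve as the 0% inhibition reference.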

[6] = NCI Yeast Anticancer Drug Screen. Data for the mlh1 rad18 strain (AID 175); settings: S. cerevisiae mlh1 rad18 strain growth inhibition; at 50.0 µM; stronger effect = higher value
Method in brief: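 Test agents were incubated with a yeast strain of defined genotype (DNA damage repair defect). Inhibition of growth was derived by comparison with vehicle-exposed cultures.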

Measured: growth inhibition

CS(=O)(=O)OCC1CCCCCCCCCCC12SCCCS2 (centres undefined)
inactive: [1] -30.9% | [2] -22.7% | [3] -3.25% | [4] 20.4% | [5] -23.6% | [6] -45.9%

O=C(N/N=C/c1ccc(Cl)cc1Cl)C(O)(c1ccccc1)c1ccccc1
inactive: [1] 17.4% | [2] 16.1% | [3] 10.2% | [4] 22.9% | [5] 10.7% | [6] 19.3%

CC(=O)NC(C)NC(C)=O
inactive: [1] -11.8% | [2] -9.95% | [3] -13.8% | [4] -86.5% | [5] 7.25% | [6] -5.35%

NC(=O)C(=O)CC(=O)c1ccccc1NC1=CC(=O)C(=O)c2ccccc21
inactive: [1] 41% | [2] 29.1% | [3] 20.4% | [4] 30.4% | [5] 36.4% | [6] 37.5%

C1CC2(C34CCC(CC3)C4)CCC1C2
inactive: [1] -5.15% | [2] 1.45% | [3] 14.2% | [4] 7.55% | [5] 7.1% | [6] -2.6%

N#CCCCCC12C3C(=O)N(c4ccccc4)C(=O)C3ON1O[C@@H]1C(=O)N(c3ccccc3)C(=O)[C@@H]12 (some centres undefined)
inactive: [1] 43.4% | [2] 19.3% | [3] 26.7% | [4] 49.9% | [5] 33.5% | [6] 44.4%

Cc1ccc(NC(=O)C(C)C)cc1
inactive: [1] -14% | [2] -16.6% | [3] -13.4% | [4] -24.2% | [5] -19.1% | [6] -21.2%

O=C(Nc1ccc(S(=O)(=O)Nc2nccs2)cc1)c1cccnc1Nc1cccc(Cl)c1
inactive: [1] 36.6% | [2] 8.5% | [3] 22.2% | [4] 1.15% | [5] 13.4% | [6] 61.2%

NC(CCS(N)(=O)=O)C(=O)O (centres undefined)
inactive: [1] -9.45% | [2] -5.3% | [3] -1.85% | [4] -2.7% | [5] 5.5% | [6] -10.9%

CSc1n[n+]2c(s1)SCCC2
inactive: [1] -19.8% | [2] -27.2% | [3] 0.05% | [4] 5.45% | [5] -8.7% | [6] 0.05%

COC(=O)CC[C@@H](NC(=O)C(C)NC(=O)COC1C(O)C(COC(=O)CCCCCCCCCCNC(=O)c2ccc([N+](=O)[O-])c3[nH]c4cc(Br)ccc4c(=O)c23)OC(OCc2ccccc2)C1NC(C)=O)C(N)=O (some centres undefined)
inactive: [1] -14.5% | [2] -10.7% | [3] -17.6% | [4] 1.5% | [5] -5.75% | [6] -16.6%

C/C(=N\NS(=O)(=O)c1ccc(N)cc1)c1ccc(C)cc1C
inactive: [1] -12.9% | [2] -19.6% | [3] 0.8% | [4] -5.25% | [5] -28.6% | [6] -16.5%

ClCC#CCCl
inactive: [1] 19.4% | [2] -10.9% | [3] 16.9% | [4] 4.3% | [5] -7.4% | [6] 5.1%

NC(=S)N/N=C/c1cccc(CC(O)(C(F)(F)F)C(F)(F)F)n1
inactive: [1] 2.6% | [2] 7.1% | [3] 3.7% | [4] -28.4% | [5] -2.1% | [6] 24%

O=C1c2ccccc2C2CC1c1ccccc12 (centres undefined)
inactive: [1] 6.35% | [2] -1.6% | [3] -1.7% | [4] -7.7% | [5] -16.4% | [6] -5.4%

NC1=NN(c2ccccc2)C(=O)C1C(=O)C(=O)Nc1ccc(Cl)c(Cl)c1 (centres undefined)
inactive: [1] -6.4% | [2] -23.8% | [3] 11.8% | [4] 0.15% | [5] 12.2% | [6] -6.2%

O=S(Cc1cnc2ccccc2c1)c1nc2ccccc2nc1-c1cccs1 (centres undefined)
inactive: [1] -10.2% | [2] -28.8% | [3] -20.7% | [4] -11% | [5] -8.4% | [6] -11.7%

CC(CC[C@@]1(C)C(=O)CCC2O[C@]21C)[C@H]1C[C@@H](c2ccoc2)OC1=O (some centres undefined)
inactive: [1] 9.05% | [2] -31.8% | [3] -5.4% | [4] -15.8% | [5] -4.8% | [6] -70.9%

O=C1c2c(ccc3c2CCCC3)CC12Cc1ccccc1C2
inactive: [1] 8.9% | [2] -4.45% | [3] 9.25% | [4] -2.75% | [5] 4.8% | [6] 4.7%

COc1ccc(NC(=O)Oc2cccc(NC(C)=O)c2)c(OC)c1
inactive: [1] 13.8% | [2] 8.7% | [3] 10.1% | [4] 4.35% | [5] 12.4% | [6] 8.65%

O=C(CNC(=O)c1ccccc1)NCS(=O)(=O)O
inactive: [1] 12.2% | [2] -3.6% | [3] 19% | [4] 14.7% | [5] 19.2% | [6] 11.3%

O=C(Nc1ccc(I)cc1)c1ccc([N+](=O)[O-])cc1
inactive: [1] 2.3% | [2] -11.1% | [3] -5.05% | [4] -8.2% | [5] 0.35% | [6] -4.5%

Cc1cc2cc3c(C)cc(=O)oc3c(C)c2o1
inactive: [1] -35.1% | [2] -37.1% | [3] -28.4% | [4] -8.35% | [5] -10.5% | [6] -17.6%

Cc1nc(N)[nH]c(=O)c1Cc1ccc(Cl)cc1Cl
inactive: [1] -1.65% | [2] -1.15% | [3] -5.7% | [4] -44.4% | [5] -12.6% | [6] 8.55%

CC1(C)CC(OP(=O)(OC2CC(C)(C)N(O)C(C)(C)C2)c2ccccc2)CC(C)(C)N1O
inactive: [1] 32.1% | [2] 8.45% | [3] 11.1% | [4] -21.1% | [5] 6.3% | [6] 6.5%

CCOC(CNCc1ccc(OC)cc1)OCC
inactive: [1] -0.25% | [2] -3.1% | [3] 4% | [4] -2.05% | [5] 22.4% | [6] 7.6%

CC1(C)C=Cc2c(cc(O)c3c(=O)c4cc(Cl)ccc4[nH]c23)O1
inactive: [1] -14.2% | [2] -42.4% | [3] -14.8% | [4] -18.1% | [5] -15% | [6] -12.1%

CSc1ccc(Nc2ncnc(N)n2)cc1
inactive: [1] 19.9% | [2] 5.6% | [3] 8.6% | [4] -1.4% | [5] 8.8% | [6] 14.6%

N#Cc1cc2c(n(C3OC(CO)C(O)C(O)C3O)c1=S)CCCCCC2 (centres undefined)
inactive: [1] 31% | [2] 19.5% | [3] 17.8% | [4] 10.4% | [5] -3.55% | [6] 37.1%

CN1CCc2c1nc(-c1ccc(Cl)cc1)c1c2N(C)CC1
inactive: [1] 5.15% | [2] 1.5% | [3] 0% | [4] 9% | [5] -9.55% | [6] -7.35%

CCCCCCCCCC1(C(=O)OCC)OC1(C)C (centres undefined)
inactive: [1] 8.55% | [2] -15.8% | [3] 5.75% | [4] 10.5% | [5] 15.2% | [6] -11.8%

CC1=CC(=O)CCC1c1ccccc1 (centres undefined)
inactive: [1] -52.6% | [2] -4.75% | [3] -19.8% | [4] 0.8% | [5] -10.4% | [6] -5.95%

Cc1cc(=O)n(-c2ccc([N+](=O)[O-])cc2)c(C)c1C(=O)O
inactive: [1] 3.25% | [2] -2.4% | [3] 4.85% | [4] -0.15% | [5] 7.9% | [6] -1.65%

Cc1c(Cl)cccc1NC(=O)c1c(Cl)c(Cl)c(Cl)c(Cl)c1C(=O)O
inactive: [1] 7.15% | [2] -1.35% | [3] 8.6% | [4] -31.7% | [5] 0.85% | [6] 14.1%

CC(=O)N1CN2C(=O)CCC2c2ccccc21 (centres undefined)
inactive: [1] -7.85% | [2] 1.4% | [3] -14.2% | [4] 9.25% | [5] -21.5% | [6] -48.2%

Cn1cc(NC(=O)c2cc(NC(=O)CCCCCC(=O)Nc3cc(C(=O)Nc4cc(C(=O)NCCC(=N)N)n(C)c4)n(C)c3)cn2C)cc1C(=O)NCCC(=N)N
inactive: [1] -14.1% | [2] -14.9% | [3] -17.6% | [4] -1.35% | [5] -24.4% | [6] -3.6%

CN1CCC(C(=O)NNc2ccccc2)CC1
inactive: [1] -12.1% | [2] -13.2% | [3] -3.75% | [4] 7.3% | [5] 0.1% | [6] 4.7%

Nc1ccc(N=Nc2ccc(N)cc2)cc1
inactive: [1] 12.7% | [2] 6.5% | [3] -13.7% | [4] -8.9% | [5] 11.2% | [6] 2.5%

O=C(c1ccccc1)c1c(-c2ccccc2)sc2nc3ccccc3nc12
inactive: [1] 3% | [2] 18.3% | [3] 3.2% | [4] 29.1% | [5] 2.65% | [6] 11.2%
